Test results reported in the supplement of paper PMC7156485.
± gives the standard deviation of the averaged measurements.

system: TDF; test: cell number relative to DMSO (% of DMSO); higher = more cells (less growth inhibition / toxicity); details: concentration: 10 µM; 24 h
Procedure, shortened: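 For HCC1569 and TDF cells, compounds at 10 µM were applied for 24 h at 37 °C in triplicate in 384-well plates. Cells were fixed in 3.7% formaldehyde, stained for H1.0 and with DAPI, and imaged at ×10 over six fields per well. The endpoint, H1.0 nuclear intensity or cell number, is shown as percent of the plate control using the median of replicates. Positional effects were smoothed for HCC1569 only.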
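Note: TDF denotes transformed human dermal fibroblasts of mesenchymal origin.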

Structure (SMILES) | cell number
CC(N)(Cc1ccc(O)c(O)c1)C(=O)O (stereo not given) [Methyldopa] | 100
O=C(O)c1ccc(O)c2ncccc12 [8-hydroxy-5-quinolinecarboxylic acid] | 99.2
C[N+]1(CCCCC[N+]2(C)CCCC2)CCCC1.O=C([O-])C(O)C(O)C(=O)O.O=C([O-])C(O)C(O)C(=O)O [Pentolinium di[L(+)-tartrate]] | 110
Cc1nc2cc3nc(-c4cccs4)cnc3cc2n1C | 96.2
Clc1cccc(CNC2=Nc3ccccc3NC23CCNCC3)c1 | 89.6
O=C(NC(NC(=S)Nc1ccc(F)c([N+](=O)[O-])c1)C(Cl)(Cl)Cl)C(c1ccccc1)c1ccccc1 (stereo not given) | 58.3
CN(C)CCCC1(c2ccc(F)cc2)OCc2cc(C#N)ccc21 (stereo not given) [Escitalopram] | 86.1
COc1cc(-c2oc3cc(O)cc(O)c3c(=O)c2OC2OC(CO)C(O)C(O)C2O)cc(OC)c1O (stereo not given) [Syringetine-3-glucoside] | 93
CCc1nn(CCCN2CCN(c3cccc(Cl)c3)CC2)c(=O)n1CCOc1ccccc1 | 95
C[C@]12CCC(=O)C=C1CC[C@@H]1[C@@H]2[C@@H](O)C[C@@]2(C)[C@H]1CC[C@]2(O)C(=O)COC(=O)CCC(=O)[O-].[Na+] | 99.8
COc1ccc(-c2nn3c(-c4ccccn4)nnc3s2)cc1OC | 103
CCOC(=O)C1=C(C)NC(C)=C(C(=O)OC)C1c1cccc(Cl)c1Cl (stereo not given) [Felodipine] | 117.1 ± 0.85
O=C1Nc2cc(Br)ccc2C1=C1N=c2ccccc2=C1NO [(2'Z,3'E)-6-Bromoindirubin-3'-oxime] | 61.4
CC1=CC(=O)c2ccccc2C1=O [Menadione] | 82.8
CN(C)CCOc1ccc(-c2nc(=c3ccc4c(c3)CCC=4N=O)c(=C3C=CNC=C3)[nH]2)cc1 | 49
S=C(NCc1ccc2c(c1)OCO2)N1CCN(c2ncnc3c2oc2ccccc23)CC1 | 72.6
N#CC(=Cc1ccc(O)cc1)C(N)=C(C#N)C#N | 96.7
O=C1NCCc2[nH]c(-c3ccncc3)cc21 [Cdc7/Cdk9 Inhibitor] | 35.3
O=c1cc(N2CCOCC2)oc2c(-c3ccccc3)cccc12 | 102
O.O.O=c1c(O)c(-c2ccc(O)c(O)c2)oc2cc(O)cc(O)c12 | 89.7

Structure (SMILES) | cell number
CCC1=C(C)CN(C(=O)NCCc2ccc(S(=O)(=O)NC(=O)NC3CCC(C)CC3)cc2)C1=O (stereo not given) [Glimepiride] | 111
COC1(NC(=O)CSCC#N)C(=O)N2C(C(=O)[O-])=C(CSc3nnnn3C)CSC21.[Na+] (stereo not given) [Cefmetazole sodium] | 110
COc1ccccc1OCC(O)CO (stereo not given) [Guaifenesin] | 102
CCOc1nc2cccc(C(=O)O)c2n1Cc1ccc(-c2ccccc2-c2nc(=O)o[nH]2)cc1 | 101
CC(=O)CC/C=C(\C)CC/C=C(\C)CC/C=C(\C)CCC=C(C)C | 96.2
CC(C)(C)C(=O)C(Oc1ccc(Cl)cc1)n1ccnc1 (stereo not given) [Climbazole] | 98.7
CCN(CC)CC(=O)Nc1c(C)cccc1C.Cl.O [Lidocaine.HCl.H2O] | 99.8
O=C1OC(=O)C2C3CCC(O3)C12 (stereo not given) [Norcantharidin] | 92.3
C=CCc1ccc(O)c(OC)c1 [Eugenol] | 114
OCCN(CCO)c1nc(N2CCCCC2)c2nc(N(CCO)CCO)nc(N3CCCCC3)c2n1 [Dipyridamole] | 104 ± 7.8
COC(=O)C(=C1OC(=O)C(c2ccccc2)=C1O)c1ccccc1 [Vulpinic acid] | 95.3
O=C(Cc1ccc(Cl)c(Cl)c1)OCCN1CCCC1.O=C(O)C(=O)O [AC 915 oxalate] | 105
O=C1NC(=O)C(c2ccccc2)(c2ccccc2)N1 [Phenytoin] | 98.5
CCCCCCCCC=CCCCCCCCC(=O)OCC(CO)OC(=O)CCCCCCCC=CCCCCCCCC (stereo not given) [1,2-Dioleoyl-glycerol (18:1)] | 104
O=C(O)C(=S)Cc1ccc(I)cc1 [(2Z)-3-(4-iodophenyl)-2-sulfanyl-2-propenoic acid] | 104
CC(N)(Cc1ccc(O)c(O)c1)C(=O)O (racemic) | 101
COc1ccc2cc1Oc1ccc(cc1)CC1c3cc(c(OC)cc3CCN1C)Oc1c(OC)c(OC)c(OC)c3c1C(C2)N(C)CC3 (stereo not given) [Hernandezine] | 93
NNCCc1ccccc1.O=S(=O)(O)O [Phenelzine sulfate] | 102
CN(C)CCCSc1ccccc1NC(=O)C=Cc1ccccc1 [Cinanserin] | 102
O=c1oc2cc(O)ccc2c2oc3cc(O)ccc3c12 [Coumestrol] | 91.8
